Records with an inconclusive call do not appear. Active and inactive are the calls of the source. Calls come from the whole dose curve; as a rule, active = well fitted cell-killing curve with a large enough effect; inconclusive = small, poorly fitted or top-dose-only effect; inactive = flat fitted curve, though single readings scatter.
assay: Cellular viability qHTS for adrenocortical cancer (ACC) cell line NCI-H295R (AID 1963990); details: CellTiter-Glo ATP luminescence, 48 h; series mostly up to 46.1 µM; activity change, negative = viability loss: at the top concentration; note: nearly all actives have a fitted effect of over 60% in size;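 for activity change, negative = viability loss: 0% = DMSO only wells and -100% = full killing with cytotoxic reference compound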
How it was run: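 Luminescent ATP read-out (CellTiter-Glo, 20 min RT) after 48 h drug exposure of NCI-H295R cells; a titration up to 46 uM final. Data normalized to doxorubicin (100% inhibition) and DMSO (0%); 4-parameter fit gives IC50, max response.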
Potency is the fitted concentration of half-maximal effect.

Compound	activity change, negative = viability loss	Potency
COc1ccccc1C(=O)Nc1cc2c(cc1N1CCCCC1)n(C)c(=O)n2C	-15.8% (inactive)	
C=CC(=O)Nc1cccc(Oc2nc(Nc3ccc(N4CCN(C)CC4)c(F)c3)nc3[nH]ccc23)c1		8.91 µM (active)
COc1cc(N2CCN(C(C)=O)CC2)ccc1Nc1ncc(Cl)c(Nc2ccc(N3CCN(C(C)=O)CC3)cc2OC)n1		12.6 µM (active)
CC(/C=C1\SC(=S)N(CC(=O)O)C1=O)=C\c1ccccc1	-11.8% (inactive)	
O=C(Nc1ccc(Cl)cc1)Nc1ccc(Cl)c(C(F)(F)F)c1		1.84 µM (active)
COc1cc(Cc2cnc(N)nc2N)cc(OC)c1OC	-10.7% (inactive)	
COCCN1CCN(Cc2ccc(-c3n[nH]c4c3C(=O)c3c(NC(=O)NN5CCOCC5)cccc3-4)cc2)CC1		0.891 µM (active)
CC(=O)N(CC(O)CO)c1c(I)c(C(=O)NCC(O)CO)c(I)c(C(=O)NCC(O)CO)c1I (stereo not given)	10.9% (inactive)	
CCN(CC)CCCC(C)Nc1c2ccc(Cl)cc2nc2ccc(OC)cc12 (stereo not given)		14.1 µM (active)
CO[C@@H]1[C@@H](O)[C@H](O)[C@@H](n2c3c(Cl)cccc3c3c4c(c5c6cccc(Cl)c6[nH]c5c32)C(=O)NC4=O)O[C@H]1CO		5.62 µM (active)
CNCCCOc1cc(F)c(-c2c(Cl)nc3ncnn3c2N[C@@H](C)C(F)(F)F)c(F)c1		0.112 µM (active)
Oc1ccc(Cl)cc1Sc1cc(Cl)ccc1O		4.11 µM (active)
Nc1nc(N)c2nc(-c3cccc(Cl)c3)c(N)nc2n1		1.12 µM (active)
CN1Cc2c(N)cccc2C(c2ccccc2)C1 (stereo not given)	-1.35% (inactive)	
CCc1cccc2c3c([nH]c12)[C@@](CC)(CC(=O)O)OCC3	-10.9% (inactive)	
Cc1[nH]c(/C=C2\C(=O)Nc3ccc(S(=O)(=O)N(C)c4cccc(Cl)c4)cc32)c(C)c1C(=O)N1CCN(C)CC1		14.1 µM (active)
C#C[C@]1(O)CC[C@H]2[C@@H]3CCC4=CC(=O)CC[C@@H]4[C@H]3CC[C@@]21CC		inactive
S=c1[nH]c2ccccc2s1	-10.7% [at 92.7 µM] (inactive)	
CC(C)n1c(=O)cc(N[C@@H](C)c2ccccc2)[nH]c1=O	-6.37% (inactive)	
CN1CCCN=C1COC(=O)C(O)(c1ccccc1)C1CCCCC1 (stereo not given)	-7.47% (inactive)	

Compound	activity change, negative = viability loss	Potency
CCOC(=O)NNc1nncc2ccccc12	-5.6% (inactive)	
C=CC(=O)Nc1cc(N2CCN(CC)CC2)ccc1Nc1cc(N(C)C(=O)Nc2c(Cl)c(OC)cc(OC)c2Cl)ncn1	-0.0877% (inactive)	
CCOC(=O)O[C@]1(C(=O)OCCl)CC[C@H]2[C@@H]3CCC4=CC(=O)C=C[C@]4(C)[C@H]3[C@@H](O)C[C@@]21C	-13.4% (inactive)	
COc1ccc(/C=N/NC(=O)c2ccncc2)cc1OC	3.52% (inactive)	
COc1cc(NS(C)(=O)=O)ccc1Nc1c2ccccc2nc2ccccc12		8.91 µM (active)
Cc1onc(-c2ccccc2)c1-c1ccc(S(N)(=O)=O)cc1		inactive
Cc1cc(-n2nc3ccc(Cl)cc3n2)c(O)c(C(C)(C)C)c1	-0.369% (inactive)	
Cc1ccsc1/C=C/C1=NCCCN1C	-24.7% (inactive)	
C[C@@H](C1=C(CCN(C)C)Cc2ccccc21)c1ccccn1	-2.13% (inactive)	
Nc1ncnc2nc[nH]c12	8.19% (inactive)	
CCOC(=O)NNc1ccc(N(CC)CC(C)O)nn1 (stereo not given)	-2.51% (inactive)	
CN(C)[C@@H]1C(=O)C(C(N)=O)=C(O)[C@@]2(O)C(=O)C3=C(O)c4c(O)ccc(Cl)c4[C@@H](O)[C@H]3C[C@@H]12	-8.54% (inactive)	
CC[C@H](CC[C@@H](C)[C@H]1CC[C@H]2[C@@H]3CC=C4C[C@@H](O)CC[C@]4(C)[C@H]3CC[C@]12C)C(C)C	-11.6% (inactive)	
O=c1ncccn1[C@@H]1O[C@H](CO)[C@@H](O)[C@H]1O	12.7% (inactive)	
C[C@]12CCC(=O)C=C1[C@@H]1C[C@@H]1[C@H]1[C@@H]3[C@@H]4C[C@@H]4[C@@]4(CCC(=O)O4)[C@@]3(C)CC[C@@H]12	-31.8% (inactive)	
COc1ccc2cc(C=O)ccc2c1	3.87% (inactive)	
Cc1ccc(NC(=O)NCc2ccc3c(c2)CN(C2CCC(=O)NC2=O)C3=O)cc1Cl (stereo not given)		0.0251 µM (active)
Cc1ccc(Sc2ccccc2N2CCNCC2)c(C)c1		3.55 µM (active)
OC[C@H]1O[C@@H](n2cnc3c(=S)nc[nH]c32)[C@H](O)[C@@H]1O		2.31 µM (active)
Clc1cccc(C(c2ccc3nc[nH]c3c2)n2ccnc2)c1 (stereo not given)		inactive
